Compounds without any hit were thinned out: in the full panel of roughly 83,000, 20% have a hit.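 Each cell line was grown in a 96-well plate and treated with one concentration of compound for 48 hours. Values below 10 were considered active.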 A number with no mark means an inactive call. Active and inactive are the calls of the source.
What follows are molecules tested on HL-60(TB) leukemia (assay: NCI-60 one-dose screen, 48 h (100 = growth as untreated, 0 = no growth, -100 = all killed)). Conditions: 10 µM unless noted.

In order of rising growth:
1. CC(=O)OCC1OC(OC2C(COC(C)=O)OC(OCCC[S-])C(OC(C)=O)C2OC(C)=O)C(OC(C)=O)C(OC(C)=O)C1OC(C)=O.[Au+].c1ccc(CN2[CH-]N(Cc3ccccc3)C(c3ccccc3)=C2c2ccccc2)cc1 (stereo not given)  13.6%
2. CCCCNc1ccc(Nc2ccccc2)cc1  16.5%
3. CC(=O)O[C@H]1[C@@H]2OC(=O)C(CSc3ccccc3)[C@@H]2C[C@H]2O[C@]2(C)CC/C=C(\C)CCC[C@@H]1C (stereo not given in full)  25.8%
4. C/C(=N\NC(=O)c1ccccc1N)c1ccccc1O  40.8%
5. CNC(=O)c1cc(Oc2ccc(NC(=O)Nc3ccc(Cl)c(C(C)(C)C)c3)c(F)c2)ccn1  46.7%
6. O=C1OC(c2ccc(-c3ccccc3)cc2)=C/C1=C/c1c2ccccc2cc2ccccc12  51%
7. Nc1ccc(-c2cc3c(Nc4ccc(Oc5cccc(C(F)(F)F)c5)c(Cl)c4)ncnc3s2)cc1  54.9%
8. CC(C)CSc1nc(Nc2ccccc2)c(C#N)c(-c2ccc(F)cc2)n1  73.4%
9. COc1ccc(/C=C2\CCCC3C2=Nc2ccccc2NC3c2ccc(OC)cc2)cc1 (stereo not given)  78.2%
10. O=Nc1ccccc1N=O  78.3%
11. C/C=C/C=N/NC(=S)Nc1ccccc1  81.7%
12. O=C(C[n+]1cccc(Br)c1)c1ccc2c(c1)CCCC2  83.6%
13. O=C1NC(=S)S/C1=C\c1cccc([N+](=O)[O-])c1  83.8%
14. CCN(CC)CCN(CCN(CC)CC)c1ccccc1  87.9%
15. O=C(/C=C/c1cccnc1)c1ccccc1  89.8%
16. CC(C)c1cc(C(=O)O)c(O)c(C(C)C)c1.CC(C)c1cc(C(=O)O)c(O)c(C(C)C)c1.[Mn]  94.2%
17. COc1ccc(C(=O)C(C)Br)cc1OC (stereo not given)  96.7%
18. Cc1ccc(/C=N/NC(=O)CSc2nc3ccccc3c(=O)n2Cc2ccc(S(N)(=O)=O)cc2)cc1  97.8%
19. CC(=O)N/C(=C1/OC(C(O)C(O)C(O)CO)CN1C)[P+](c1ccccc1)(c1ccccc1)c1ccccc1 (stereo not given)  97.9%
20. CN(C)/C(N)=N/N=C(\c1ccccc1)c1ccccn1  98.5%
21. Cc1nc2ccc(Cl)cc2n1C  101%
22. C=CCC(O)C=C (stereo not given)  101%
23. NC1=NC(c2cccc(Br)c2)c2sc3ccc(Cl)cc3c2N1 (stereo not given)  102%
24. CC(O)CN(CC(C)O)N(CC(C)O)CC(C)O (stereo not given)  102%
25. COc1ccc2c(c1)OC13Oc4cc(OC)ccc4C=C1CCCCC3=C2  104%
26. NC(=O)c1ccc[n+](CC(=O)N2CCN(c3cc4c(cc3F)c(=O)c(C(=O)O)cn4C3CC3)CC2)c1  106%
27. CCS(=O)(=O)OCCO[C@H]1Cc2cc3ccc(=O)oc3cc2OC1(C)C  106%
28. Oc1ccc([S+](c2ccc(O)cc2)c2ccc(O)cc2)cc1  110%
29. OC(CCN1CCCC1)(c1ccccc1)C1CCCCC1 (stereo not given)  119%

With `Cc1cc(Nc2ccc3c(c2)OCO3)c2cc3c(cc2n1)OCO3` the growth was -11.9% (active).
For `COc1ccc(-c2cnc(-c3ccncc3-c3cccc(OC)c3)o2)cc1`, the growth was 0.0287% (active).
In the case of `c1ccc(/C(=N\Nc2ccc3ccccc3n2)c2ccccn2)cc1`, the growth is reported as -29.8% (active).
In the case of `C[C@]12CCc3nc(Nc4ccc(O)cc4)sc3C1=CC[C@@H]1[C@@H]2CC[C@]2(C)/C(=N/NC(N)=S)CC[C@@H]12`, the growth is reported as -4.61% (active).
With `O=C(c1nc2ccccc2[nH]1)C1[C@@H](c2cccc(O)c2)C2CC3CCCCC3N2[C@@]12C(=O)Nc1cc(Cl)ccc12` (stereo not given in full) the growth was 6.59% (active).
`COc1ccc(-n2nc(C)c3c(Nc4ccc(NC(=O)Nc5ccc(Cl)c(C(F)(F)F)c5)cc4)ncnc32)cc1` was tested, and the growth was -9.54% (active).
With `NNC(=S)N/N=C/c1ccccn1` the growth was 1% (active).
For `COc1ccc(C2CC(=O)c3c(O)c(OC)c(OC)c(OC)c3O2)cc1O` (stereo not given), the growth was -4.32% (active).
For `CCOC(=O)CCC(=O)P(=O)(O)O`, the growth was 9.71% (active).
In the case of `COC(=O)C1=C(C(=O)ON)[C@@H]2C=C[C@@]1([C@@H](Cc1ccccc1)Nc1ccccc1)O2`, the growth is reported as -3.29% (active).

`C=C(C)[C@@H]1C/C=C(\COC(=O)[C@H](OC(C)=O)C(NC(=O)c2ccccc2)c2ccccc2)CC[C@H]2O[C@]2(C)CC/C=C(\C)CC1` (stereo not given in full) showed a growth of 29.9% [5 µM].
